In the library only some 1.8% were active in any assay of this set; here they are far more common.
PHOSPHO1 block: blocks human PHOSPHO1 phosphatase activity; Q8TCT1; AID 1565; inhibition, % at 13.3 µM; recombinant PHOSPHO1, absorbance phosphatase assay; hit rate 1.1% among 290,000; in the data active = inhibition above about 60%
Target sequence (Q8TCT1 whole entry, looked up): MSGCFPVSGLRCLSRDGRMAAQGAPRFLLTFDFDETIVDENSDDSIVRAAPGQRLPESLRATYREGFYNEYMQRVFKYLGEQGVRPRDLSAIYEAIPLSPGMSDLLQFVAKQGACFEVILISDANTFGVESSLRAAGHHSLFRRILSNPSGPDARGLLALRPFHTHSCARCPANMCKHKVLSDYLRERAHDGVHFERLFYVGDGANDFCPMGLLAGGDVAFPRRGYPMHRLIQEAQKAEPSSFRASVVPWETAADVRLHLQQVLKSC
UBC9 SUMO inh: blocks human SUMOylation mediated by UBC9; P63279; HTRF SUMOylation assay, SAE1/SAE2 + UBC9, in vitro; inhibition, % at 35 µM; hit rate 0.36% among 290,000; AID 2006; in the data active = inhibition above about 50%, passing the limit was not always enough
Target sequence (P63279 whole entry, looked up): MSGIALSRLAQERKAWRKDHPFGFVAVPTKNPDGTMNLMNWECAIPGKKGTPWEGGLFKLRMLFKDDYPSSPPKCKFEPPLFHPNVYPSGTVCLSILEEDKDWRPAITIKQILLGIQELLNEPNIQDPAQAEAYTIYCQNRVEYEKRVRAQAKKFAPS
p-CIP stab down: compounds decreasing mouse p/CIP protein stability; decrease of EGFP signal, % at 10 µM; AID 1984; hit rate 0.01% among 290,000; F442A p/CIP-EGFP cells, EGFP fluorescence, 16 h;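 active = EGFP signal decrease of at least 30% at 10 µM or well 3 SD below plate mean, unless failing retest; inactive = the rest, including hits failing retest or dose response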
NadD inh: inhibitors of Staphylococcus aureus NadD. purified NadD enzyme, colorimetric absorbance read-out. inhibition, % at 20 µM. hit rate 0.78% among 360,000. AID 602399; in the data active = inhibition above about 26%
NadD conf: confirmation of Staphylococcus aureus NadD inhibitors; shares compounds with NadD inh; purified S. aureus NadD, colorimetric enzyme assay; inhibition, % at 20 µM; hit rate 13% among 2,000; in the data active = inhibition mostly above about 42%, no sharp cut-off; inactive = mostly below about 42%
Large screens that a line does not name were inactive (follow-up assays come after a bar, where shown).

Cc1ccccc1C(=O)N=c1c(C#N)cc2c(=O)n3cccc(C)c3nc2n1Cc1ccco1	none (no result: NadD inh)
CC1=NN(c2nc(-c3ccccc3)cs2)C(=O)C1N=Nc1ccccc1 (centres undefined)	none
Cn1c(SCc2nc3ccccc3[nH]2)nnc1-c1cccnc1	none
O=C(Nc1ccc(Cl)cc1)[C@@H]1[C@@H]2C(=O)N(c3ccc4ccccc4c3)C(=O)[C@@H]2[C@H]2C=CC=NN21	PHOSPHO1 block 76, NadD inh 57 | NadD conf inactive
CC(=O)C1=C(C)NC(SCC(N)=O)=C(C#N)C1CC(C)C (centres undefined)	none
CCOc1ccc(S(=O)(=O)N(CC(=O)N/N=C/c2ccc(-c3ccc([N+](=O)[O-])cc3)o2)c2ccccc2)cc1	NadD inh 41.4 | NadD conf inactive
S=c1[nH]nc(-c2cc(-c3ccccc3)n[nH]2)n1/N=C/c1ccc(Cl)c(Cl)c1	NadD inh 30.5 (no result: UBC9 SUMO inh) | NadD conf inactive
CCOC(=O)c1c2ccc(OCC(=O)N/N=C/c3ccc(C)cc3)cc2n2ccccc12	NadD inh 37 (no result: UBC9 SUMO inh) | NadD conf inactive
Cc1ccc2nc(N/N=C\c3ccc([N+](=O)[O-])o3)nc(-c3ccccc3)c2c1	NadD inh 37 | NadD conf inactive
N#Cc1ccccc1/C=N/Nc1nc(-c2ccccc2)c2cc(Br)ccc2n1	none
CCC(=O)Nc1c2c(nn1-c1ccccc1)CSC2	none
Cc1nc2sc(C(c3ccco3)N3CCN(c4ccc(F)cc4)CC3)c(O)n2n1 (centres undefined)	none
S=C(Nc1ccc2cn[nH]c2c1)Nc1ccc(Cl)cc1Cl	none
CC(=O)Nc1cc(-c2cccnc2)cn2c(-c3cccc(C(F)(F)F)c3)cnc12	none (no result: PHOSPHO1 block, UBC9 SUMO inh, p-CIP stab down)
CC(=O)NCCNc1nc2cc(-c3ccc(C(=O)N4CCN(C)CC4)cc3)sc2c(=O)n1C	none (no result: PHOSPHO1 block, UBC9 SUMO inh, p-CIP stab down)
CSc1nc(N(C)CCO)c2sc3nc(-c4ccco4)c4c(c3c2n1)CCC4	none
CCCCn1c(-c2ccc(Cl)c(Cl)c2)nc2cc3[nH]c(=O)c(C(C)C)nc3cc21	NadD inh 38 | NadD conf inactive
Cc1onc(-c2ccccc2)c1C(=O)Nc1ccc(S(=O)(=O)Nc2nccs2)cc1	none
Cc1noc(C)c1C(=O)N1CCC1(C)C(=O)NS(=O)(=O)c1cccc(Cl)c1 (centres undefined)	none (no result: PHOSPHO1 block, UBC9 SUMO inh, p-CIP stab down)
Cc1cccc2sc(NC(=O)C3CCN(S(=O)(=O)c4cc([N+](=O)[O-])ccc4Cl)CC3)nc12	NadD inh 46 | NadD conf inactive
COc1cc(/C=C/c2ccc3c(Br)cc(Br)c(O)c3n2)ccc1O	NadD inh 61 | NadD conf inactive
C/C(CCC12CC3CC(CC(C3)C1)C2)=N\NC(N)=S	NadD inh 34 | NadD conf inactive
COc1ccc(-n2c(=O)c3c4c(sc3n(CC(=O)NCC3CCCO3)c2=O)CN(C(C)=O)CC4)cc1OC (centres undefined)	none (no result: PHOSPHO1 block, UBC9 SUMO inh, p-CIP stab down)
C[C@@H]1CN([C@@H](C)CO)C(=O)CCCn2cc(nn2)CO[C@H]1CN(C)S(=O)(=O)c1ccc2ccccc2c1	none (no result: PHOSPHO1 block, UBC9 SUMO inh, p-CIP stab down)
COc1cccc(N2[C@@H](CC(=O)O)c3cc(C(F)(F)F)ccc3S2(=O)=O)c1	NadD inh 49 (no result: PHOSPHO1 block, UBC9 SUMO inh, p-CIP stab down) | NadD conf 52
CCn1c2ccccc2c2cc(/C=N/n3c(-c4cc(C)[nH]n4)n[nH]c3=S)ccc21	NadD inh 61.7 | NadD conf 63.5
CC1(C)Cc2c(c(N3CCOCC3)nc3sc4c(NN)ncnc4c23)CS1	NadD inh 34 | NadD conf inactive
COc1ccc(OC)c(S(=O)(=O)CC(=O)c2cc3ccc(OC)cc3oc2=O)c1	NadD inh 36 | NadD conf inactive
Cc1ccc(NC(=O)CC(=O)c2ccc([N+](=O)[O-])cc2)cc1S(=O)(=O)Nc1cccc(Cl)c1	NadD inh 37 | NadD conf inactive
CSc1nsc(/C=C/Nc2cccc(Cl)c2)c1C#N	NadD inh 32 | NadD conf inactive
COc1cc(C#Cc2c(-c3cncn3C)n(C)c3ccc(-c4cnc(OC)nc4)cc23)cc(OC)c1	NadD inh 30 (no result: PHOSPHO1 block, UBC9 SUMO inh, p-CIP stab down) | NadD conf inactive
S=c1[nH]nc(-c2ccc(Cl)cc2Cl)n1-c1ccccc1	none
Cc1c([N+](=O)[O-])cc(N2C(=O)C=CC2=O)cc1[N+](=O)[O-]	NadD inh 42 (no result: PHOSPHO1 block, UBC9 SUMO inh, p-CIP stab down) | NadD conf 57
O=C(NC1CC1)C1CCN(S(=O)(=O)c2cc([N+](=O)[O-])ccc2Cl)CC1	NadD inh 52 (no result: PHOSPHO1 block, UBC9 SUMO inh, p-CIP stab down) | NadD conf inactive
Cc1nn(CC(=O)OCC(=O)Nc2cccc(S(N)(=O)=O)c2)c(C)c1[N+](=O)[O-]	none (no result: PHOSPHO1 block, UBC9 SUMO inh, p-CIP stab down)
O=C(NC1CCCCC1)c1cc(S(=O)(=O)N2CCN(c3ccccc3)CC2)ccc1Cl	none (no result: PHOSPHO1 block, UBC9 SUMO inh, p-CIP stab down)
COc1cc(OC)cc(-c2c(Sc3ccccc3)c3cc(-c4cnc(OC)nc4)ccc3n2C)c1	none (no result: PHOSPHO1 block, UBC9 SUMO inh, p-CIP stab down)
O=S(c1ccccc1O)S(=O)c1ccccc1O (centres undefined)	NadD inh 39 (no result: PHOSPHO1 block, UBC9 SUMO inh, p-CIP stab down) | NadD conf 68
COc1cccc(C2=CC(=O)C(C(C)(C)C)N2C(C)(C)C)c1 (centres undefined)	none (no result: PHOSPHO1 block, UBC9 SUMO inh, p-CIP stab down)
O=C1OC(c2cccs2)=N/C1=C\c1ccc(-c2cccc(Cl)c2)o1	NadD inh 46 | NadD conf inactive
COc1ccc2nc3sc(C(=O)NCCCN4CCc5ccccc5C4)cc3cc2c1	NadD inh 30 | NadD conf inactive
CCCCNC(=O)C1(C)CCCCN1C(=O)c1ccc2c(c1)CCO2 (centres undefined)	none (no result: PHOSPHO1 block, UBC9 SUMO inh, p-CIP stab down)
COc1ccccc1CNc1nc(Nc2ccccc2-n2cccn2)c2sccc2n1	none (no result: PHOSPHO1 block, UBC9 SUMO inh, p-CIP stab down)
CCOC(=O)c1c(-c2ccc(C)cc2)csc1NC(=O)/C(C#N)=C/c1ccc(O)c(OC)c1	NadD inh 59 | NadD conf inactive
Cc1ccc(C)c(SCC(=O)OC/C(O)=C(\C#N)c2nc3ccccc3[nH]2)c1	none
COc1ccc(/C=N/NC(=O)c2nc(Cl)c(Cl)c(N)c2Cl)cc1COc1ccccc1F	NadD inh 30 | NadD conf inactive
COC(=O)c1ccc(C23CC4(C2)[C@H](CN(CC2CCCCC2)[C@@H]4c2ccccc2)C3c2ccc(Cl)nc2)cc1 (some centres undefined)	NadD inh 35 | NadD conf inactive
COc1ccc(/C=N/NC(=O)c2nc(Cl)c(Cl)c(N)c2Cl)cc1COc1ccc(F)cc1F	NadD inh 53 | NadD conf inactive
CC1Cc2ccccc2N1Cc1nc2scc(-c3cccs3)c2c(=O)[nH]1 (centres undefined)	PHOSPHO1 block 88, NadD inh 46 | NadD conf inactive
COc1ccc(C2=NN(C(=O)CSc3nc(=O)n4cccc(C)c4n3)C(c3ccc(C)cc3)C2)cc1 (centres undefined)	NadD inh 36 (no result: PHOSPHO1 block, UBC9 SUMO inh, p-CIP stab down) | NadD conf inactive
CCOc1ccc(NC(=O)CN(c2ccc([N+](=O)[O-])cc2)S(=O)(=O)c2ccccc2)cc1	none
CC1(Oc2cccc(F)c2)CCN(Cc2ccc(-c3ccccn3)cc2)C1 (centres undefined)	none (no result: PHOSPHO1 block, UBC9 SUMO inh, p-CIP stab down)
O=C1c2ccc(-c3ccc(Cl)c(C(F)(F)F)c3)cc2S(=O)(=O)c2cccc(C(=O)N3CCN(c4ccc(Cl)cn4)CC3)c21	NadD inh 54.6 (no result: PHOSPHO1 block, UBC9 SUMO inh, p-CIP stab down) | NadD conf inactive
CC1CCCN(C(=S)SCC(=O)c2cc(Br)cc(Br)c2O)C1 (centres undefined)	NadD inh 64.3 | NadD conf inactive
Cn1c(=O)c(C(=O)Nc2ccccc2S(N)(=O)=O)c(O)c2ccccc21	none

Compound activity: PubChem BioAssay, Sanford-Burnham Center for Chemical Genomics
